Sampled rows, rich in hits. Any-hit rate of the full collection: about 4%.
Glioma ERSR ind: qHTS for Inducers of the Endoplasmic Reticulum Stress Response (ERSR) in Human Glioma: qHTS. U87-MG GRP78 promoter luciferase reporter, 16 h. 420,000 tested, 0.02% active. Potency, µM, for the others: at the top dose activation, actives largely listed as activators; active = well fitted activation curve with a large enough effect; note: potency is the fitted concentration of half-maximal effect; series mostly up to about 76 µM; % of control where 0% means no effect; nearly all actives have a fitted effect of over 35% in size
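ERSR induction read as luciferase luminescence (Bright-Glo, 10 min at room temperature) in stably transfected human U87-MG glioma cells exposed to compounds for 16 h, using GRP78 as sensor.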
TRHR agonist: qHTS for Small Molecule Agonists and Allosteric Enhancers of Human TRH Receptor: Primary Screen for Agonists. Thyrotropin-releasing hormone receptor (Homo sapiens), P34981. TRHR cells, calcium flux fluo-8, FDSS agonist mode. activation, % at 2 µM. 360,000 tested, 0.18% active. AID 493084, 2011; note: 0% is about no effect
Target sequence (P34981 whole entry, looked up): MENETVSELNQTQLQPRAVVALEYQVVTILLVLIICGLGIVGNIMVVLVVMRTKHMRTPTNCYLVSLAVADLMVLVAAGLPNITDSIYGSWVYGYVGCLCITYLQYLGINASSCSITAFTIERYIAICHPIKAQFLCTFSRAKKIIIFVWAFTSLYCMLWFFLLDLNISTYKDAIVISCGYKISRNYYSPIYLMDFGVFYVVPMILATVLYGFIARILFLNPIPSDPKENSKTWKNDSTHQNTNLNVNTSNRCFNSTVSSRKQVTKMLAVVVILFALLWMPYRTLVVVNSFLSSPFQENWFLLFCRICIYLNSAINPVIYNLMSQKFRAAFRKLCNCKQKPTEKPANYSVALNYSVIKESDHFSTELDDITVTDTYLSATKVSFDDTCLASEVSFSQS
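Fluo-8-loaded TRHR cells; 10 s baseline, compound added, kinetic Ca2+ fluorescence read 1/s, agonist mode.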
D1 potentiator: Potentiators of Human D1 Dopamine Receptor: qHTS. 360,000 tested, 0.036% active. D(1A) dopamine receptor (Homo sapiens), P21728. HEK293 TREx D1 cells, calcium flux, dopamine EC20 potentiation. AID 504651, 2011. potentiation, % at 10 µM; in the data active = potentiation above about 30%; note: 0% is about no effect
TRHR PAM: qHTS for Small Molecule Agonists and Allosteric Enhancers of Human TRH Receptor: Primary Screen for Enhancers. TRHR cells, fluo-8 calcium fluorescence, EC20 TRH enhancement. enhancement, % at 2 µM. 360,000 tested, 0.66% active; in the data active = enhancement above about 30%; note: 0% is about no effect
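TRHR-expressing cells loaded with fluo-8 calcium dye were read kinetically (ex 480/em 530) during compound addition, then stimulated with an EC20 of TRH (10 nM final). Enhancement of the Gq-mediated intracellular calcium response was scored.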
D1 ag: Allosteric Agonists of the Human D1 Dopamine Receptor: qHTS; HEK293 T-REx D1 cells, calcium flux, agonist mode; activation, % at 2 µM; 360,000 tested, 1% active; AID 504660, 2011; note: 0% is about no effect
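Tetracycline-induced HEK293 TREx D1 cells, force-coupled to calcium signalling, were dye-loaded with a no-wash calcium kit. Compound was pin-added after a 10 s baseline. Fluorescence was read kinetically at 1 cycle/s for 180 s, with calcium rises flagged as agonism.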
D1 antagonist: Antagonist of Human D 1 Dopamine Receptor: qHTS. 360,000 tested, 3.2% active. activity change, negative = inhibition, % at 10 µM. HEK293 TREx D1 cells, calcium flux, dopamine EC80; stronger effect = lower value. D(1A) dopamine receptor (Homo sapiens), P21728; in the data active = activity change below about -30%; note: % is set by controls: 0 for no effect and ±100 for the full control effect
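After overnight tetracycline induction at 30 C, force-coupled D1 HEK293 cells took up a no-wash calcium dye at room temperature. Compounds were added and monitored 180 s, and the response to EC80 dopamine was then recorded.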
* = called active by the depositor; ? = inconclusive; · = not tested or not shown. Cut-off read from the data, not from the text of the source, unless noted: active = activation above about 30%; inactive = the rest.

SMILES	Glioma ERSR ind	TRHR agonist	D1 potentiator	TRHR PAM	D1 ag	D1 antagonist
COc1ccc(-c2oc3ccc(C)cc3c(=O)c2O)cc1OC	0%	·	·	·	·	·
Cc1cc([N+](=O)[O-])nn1CCCC(=O)Nc1ccc(Cl)cc1Cl	-3%	0	-7	1	0	-39*
O=C(Nc1nnc(-c2cccs2)o1)c1cccc(Oc2ccccc2)c1	-1%	3	-6	-2	85*	-16
CCN1C(Nc2ccccc2)=NC[C@@H]1CC(C)C	-4%	17	1	-8	3	4
O=C(CCC(=O)Nc1ccc(F)cc1)N/N=C/c1cccs1	-4%	0	7	3	0	2
O=C(Nc1ccon1)c1ccccc1Cl	?	0	3	-5	0	5
CCOc1ccc(CC(=O)C2C(=O)CC(C)(C)CC2=O)cc1OCC	-1%	0	7	9	3	6
COC(=O)CCC/C=C1/SCC(NC(=O)c2ccccc2)C1O (configuration not stated)	-4%	0	-4	4	1	12
O=C(Nc1nnc(-c2ccco2)o1)c1ccc(Cl)s1	5%	-1	-7	1	1	-10
CC(C)(C)c1ccc(C(=O)Nc2ccc(CN3CCS(=O)(=O)CC3)cc2)cc1	5%	0	-2	2	19	-9
COc1ccccc1N/C(N)=N/c1nc(C)cc(C)n1	-9%	0	-13	0	3	-34*
Cc1ccc2occ(CC(=O)N(Cc3ccc(Cl)cc3)Cc3ccco3)c2c1	2%	-1	21	3	90*	-26
O=C(COc1ccccc1)NC(NC(=S)Nc1ccccc1O)C(Cl)(Cl)Cl (configuration not stated)	-2%	0	-6	-3	1	22
Cc1nn(-c2ccccc2)c(C)c1-c1ccccc1O	-1%	0	0	0	1	-6
CCOC(=O)C1CCN(CC(=O)Nc2c(C(=O)OC)n(C)c3cccc(C)c23)CC1	-5%	0	-3	-6	0	-18
Cc1ccc(C(=O)Nc2cccc(C(=O)O)c2)cc1S(=O)(=O)N1CCCC1	-11%	1	3	4	-3	-40*
CCC(=O)N1CCCc2cc(S(=O)(=O)N3CCC(C(=O)Nc4ccc(C#N)cc4)CC3)ccc21	-2%	0	-7	4	0	-59*
O=c1cc(-c2ccccc2)[nH]n1-c1ccccc1	-3%	·	·	·	·	·
CN(C)CCCN(C(=O)c1cccc(N2C(=O)CCC2=O)c1)c1nc2cc3c(cc2s1)OCO3	-5%	0	-2	32*	-1	12
COc1ccccc1CNC(=O)c1cc(C)nc2ccccc12	-4%	0	-3	-1	1	-31*
COc1ccc(Cl)cc1C(=O)NNC1CC(=O)N(Cc2ccc(Cl)cc2)C1=O (configuration not stated)	-3%	0	0	-7	-2	12
CCOc1ccc(NS(=O)(=O)c2cc(NC(=O)C3CC3)ccc2C)cc1Br	-1%	·	·	·	·	·
CCOc1ccc(N(CC(=O)NCCSCc2ccccc2)S(C)(=O)=O)cc1	-1%	0	-1	-4	4	7
COc1ccc(C(C)=O)cc1CN(c1ccccc1OC)S(=O)(=O)c1cccs1	-5%	-1	1	1	5	-94*
COC(=O)C1=C(N)c2c(F)cccc2C1(C#N)c1ccccc1 (configuration not stated)	2%	0	-5	-3	0	-32*
SMILES	Glioma ERSR ind	TRHR agonist	D1 potentiator	TRHR PAM	D1 ag	D1 antagonist
Cc1ccc(SCCC(=O)NNC(=O)c2ccccc2F)cc1	0%	·	·	·	·	·
CCN(c1ccccc1)S(=O)(=O)c1ccc(OC)c(NC(=O)CNCCc2ccccc2)c1	-3%	-1	-13	1	22	-33*
CCN(CC)S(=O)(=O)c1ccc(C(=O)NN(C)C2=NS(=O)(=O)c3ccccc32)cc1	-2%	0	-10	3	2	5
CCC(=O)c1ccc(OCC(O)CN2CCc3ccccc3C2)cc1 (configuration not stated)	-3%	0	-7	3	1	-8
CC(Oc1ccc(C#N)cc1)C(=O)c1ccc(F)c(F)c1 (configuration not stated)	-6%	-1	-5	12	12	-35*
Cc1n[nH]c(C)c1CCCCOc1ccccc1	-1%	0	-8	-7	15	-32*
COc1cc(OC)cc(C(=O)NC2CCN(CCCOc3ccccc3)CC2)c1	-3%	0	-20	-3	7	-37*
CN(C)CCCN(C(=O)c1ccc(Br)s1)c1nc2ccc(F)cc2s1	-5%	1	-3	10	10	5
Cc1ccccc1OCC(=O)OCC(=O)c1ccc[nH]1	-1%	-2	-6	-4	2	-32*
CC1=NNC(=O)/C1=C\c1cn(-c2ccccc2)nc1-c1cccs1	-14%	2	-18	-13	7	-40*
CCCC1=NN2C(=N)/C(=C\c3cc(C)n(-c4cc(C)cc(C)c4)c3C)C(=O)N=C2S1	-4%	-3	-1	10	40*	-60*
CC1CCN(S(=O)(=O)c2cccc(C(=O)N3CCN(c4ccc(F)cc4)CC3)c2)CC1	2%	-1	-3	10	4	-39*
CCc1nc(=O)c(-c2ccccc2)c(C)n1-c1ccccc1	-5%	0	2	37*	-2	8
CC(=O)c1cccc(NC(=O)COC(=O)c2ccc3c(c2)OCO3)c1	0%	0	·	11	9	-31*

Compound activity from PubChem.
